Most compounds without a hit are left out; they make up all but 1.8% or so of the library.
ugtP null kill: growth inhibition of ugtP-null S. aureus, primary screen, RN4220 ugtP deletion, OD600 | 16 h | growth inhibition, % (no concentration beside the values) | hit rate 0.54% among 330,000; in the data active means growth inhibition above about 68%
DUSP3 inh: VHR1 phosphatase inhibitors, primary screen, biochemical, absorbance, uHTS. hit rate 0.52% among 290,000. AID 1654, 2009. inhibition, % at 13.3 µM. recombinant VHR phosphatase, pNPP absorbance. Dual specificity protein phosphatase 3 (Homo sapiens), P51452; in the data active means inhibition above about 50%
Target sequence (P51452 whole entry, looked up): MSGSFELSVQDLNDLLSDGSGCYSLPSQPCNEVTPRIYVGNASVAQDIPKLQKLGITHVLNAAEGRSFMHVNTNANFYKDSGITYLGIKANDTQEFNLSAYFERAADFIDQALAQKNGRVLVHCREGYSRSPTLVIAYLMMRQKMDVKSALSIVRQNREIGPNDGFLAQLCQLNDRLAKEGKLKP
PfHsp40 rescue: rescue of yeast from PfHsp40 toxicity, primary screen, S. cerevisiae, ATP luminescence; hit rate 0.68% among 340,000; growth rescue, % at 12.5 µM; S. cerevisiae expressing PfHsp40, growth rescue; in the data active means growth rescue above about 28%, passing the limit was not always enough;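 further: yeast W303a lacking pdr1 and pdr3 grown in galactose medium; growth measured after three days at 30 °C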
SSB-PriA inh: inhibitors of Klebsiella pneumoniae PriA binding to SSB C-terminal tail, primary screen, biochemical, AlphaScreen; AlphaScreen SSBct-PriA binding, biotinylated peptide; inhibition, % at 33 µM; hit rate 0.6% among 430,000; in the data active means inhibition mostly above about 37%, no sharp cut-off; inactive means mostly below about 20%
RN4220 kill: growth inhibition of S. aureus RN4220, primary screen, OD600; 16 h; inhibition, % (test concentration not listed); hit rate 0.33% among 330,000; AID 1259311, 2017; in the data active means inhibition above about 85%
Mtb hypoxia inh: PubChem AID 1159583 | hit rate 0.1% among 300,000 | M. tuberculosis hypoxia-regulated fluorescent reporter, fluorescence | fluorescence inhibition, % (test concentration not listed); in the data active means fluorescence inhibition mostly above about 23%, no sharp cut-off; inactive means mostly below about 17%
A number is an active result; - = inactive; ? = inconclusive; . = not tested or not shown; + = active, no number; ! = not active in a repeat.

SMILES | ugtP null kill | DUSP3 inh | PfHsp40 rescue | SSB-PriA inh | RN4220 kill | Mtb hypoxia inh
Cc1ccc(O[C@H]2CCCN(C(=O)c3c(C)nc4ccccn34)C2)nn1 | . | . | . | - | . | .
Cc1ccc(NC(=O)c2ccc(Nc3c([N+](=O)[O-])cc([N+](=O)[O-])cc3[N+](=O)[O-])cc2)cc1 | - | - | - | - | - | 45.7
Cc1cc(NC(=O)c2ccc(N3CCCC3)nn2)n(-c2ccccc2)n1 | . | . | . | - | . | .
O=C(CC1=NNC(=O)C1)NN=Cc1ccccc1[N+](=O)[O-] | - | . | . | - | - | -
O=C(NCCN1CCN(C(=O)c2cc3ccccc3oc2=O)CC1)c1cc2ccccc2oc1=O | - | - | - | 94 | - | -
COc1ccc(/C=C(/NC(=O)c2ccccc2)C(=O)NCCCn2ccnc2)cc1OC | - | - | - | - | - | -
Cc1ccc(S(N)(=O)=O)cc1C | . | . | . | - | . | .
Cn1nc(C(F)(F)F)c(C=NOC(=O)c2ccc(Cl)cc2)c1Cl | - | . | . | - | - | -
COc1cc2c(cc1OC)C(=O)N1[C@H]3c4ccccc4OC[C@@H]3[C@H](c3ccccc3)[C@]1(C)C(=O)N2 | . | . | 63 | - | . | .
CCCCC(=O)NC(=S)Nc1cc([N+](=O)[O-])ccc1OC | + | - | ? | - | - | -
COc1coc(C(=O)Nc2nc(-c3ccccn3)cs2)cc1=O | . | . | . | 87 | . | .
Cc1ccc(S(=O)(=O)N2C(c3ccc(Cl)cc3)CC=C(C(=O)O)C2c2ccc(Cl)cc2)cc1 (stereo unspecified) | - | . | . | . | - | -
Cc1cccn2c(=O)c(/C=C(\C#N)C(=O)NCCc3ccccc3)c(NCCOCCO)nc12 | . | . | . | - | . | .
O=C(NCc1cccc(C(F)(F)F)c1)c1cc(Cl)cc(Cl)c1 | - | - | - | - | - | -
COc1ccc(C)cc1NC(=O)COC(=O)c1ccc([N+](=O)[O-])o1 | - | - | 77 | - | - | -
COc1ccc(Cl)c2sc(N)nc12 | . | . | . | - | . | .
Cc1ccc(-n2nnnc2C(Cl)(Cl)c2nnnn2-c2ccc(C)cc2)cc1 | 100 | - | - | - | 100 | -
CCc1ccc2oc(-c3ccc(OC)cc3)cc(=Nc3c(C)n(C)n(-c4ccccc4)c3=O)c2c1 | - | - | - | 44 | - | -
CCOc1ccc(NC(=S)NN(C)C(=S)Nc2ccc(OCC)cc2)cc1 | - | - | - | 40 | - | -
COc1ccc(OC)c(-c2cc(C(=O)NCC#CCOc3ccc4c(c3)OCO4)n(C)n2)c1 | . | . | . | 53 | . | .
COc1ccccc1C(=O)Nc1ccccc1SC(=O)c1ccccc1OC | 89 | - | - | - | - | -
CCOC(=O)c1ccc(Nc2nc(Nc3ccc(Cl)cc3C)c3nccnc3n2)cc1 | . | . | . | - | . | .
Cc1nc2c(=O)n(CC(=O)NCC3CCCO3)nc(-c3cccs3)c2s1 (stereo unspecified) | . | . | . | - | . | .
O=C(CSc1cccc(C(F)(F)F)c1)NC(=O)c1ccccc1 | - | 51 | - | - | - | -
O=C(Cn1cnc(-c2ccc(F)cc2)cc1=O)Nc1ccccc1-c1ccccc1 | . | . | . | - | . | .
SMILES | ugtP null kill | DUSP3 inh | PfHsp40 rescue | SSB-PriA inh | RN4220 kill | Mtb hypoxia inh
Clc1ccc2c(NN=Cc3cccnc3)ccnc2c1 | - | . | . | - | - | -
Cc1onc(-c2c(Cl)cccc2Cl)c1C(=O)NC1C(=O)N2C1SC(C)(C)C2C(=O)O (stereo unspecified) | 100.5 | - | - | - | 100.8 | -
Cc1onc(-c2c(F)cccc2Cl)c1C(=O)Nc1ccc(Cl)c(S(=O)(=O)N(C)C)c1 | - | . | - | - | - | -
CC(C)OCc1ccc(O)c2ncccc12 | . | . | . | 87 | . | .
COc1ccc(CN(C)C(=O)c2cccc(S(=O)(=O)N3CCCc4ccccc43)c2)c(OC)c1OC | - | . | - | - | - | 28
CC(C)(C)c1cc(C=C(C#N)C#N)cc(C(C)(C)C)c1O | - | . | 211 | - | - | -
Cc1cccc(CCNS(=O)(=O)c2ccc3c(c2)oc(=O)n3C)c1 | - | - | - | - | - | -
Cc1cccc(NC(=S)NC(C)CCc2ccccc2)c1 (stereo unspecified) | - | - | 96 | - | - | -
O=C(c1ccco1)N(CCCn1ccnc1)c1nc2ccccc2s1 | . | . | . | 72 | . | .
CCS(=O)(=O)N1Cc2ccccc2CC1C(=O)N1CCN(c2ccccc2)CC1 (stereo unspecified) | - | 51.5 | - | - | - | -
O=C(NCc1ccccc1Cl)C1CCN(c2ccc(-c3ccco3)nn2)CC1 | . | . | . | - | . | .
Cc1c(Cl)cccc1NC(=O)C(=O)NCC(C)(O)Cc1ccco1 (stereo unspecified) | . | . | . | - | . | .
CCCCCCCCCCCCc1ccc(O)c2ncccc12 | . | . | . | - | . | .
O=[N+]([O-])c1ccccc1N=NNc1ccccc1 | - | . | - | - | - | -
CCOC(=O)c1sc(NC(=O)Nc2cccc(Cl)c2)cc1C | 88.5 | - | - | - | 92.3 | -
CCCCN(C)S(=O)(=O)c1ccc(C(=O)Nc2nnc(-c3ccc(OC)c(OC)c3)o2)cc1 | . | . | . | - | . | .
O=C(O)CCC(=NNC(=O)CNC(=O)c1ccc2c(c1)OCCO2)c1ccccc1 | - | . | . | - | - | -
c1ccc(-c2ccc(-c3ccccn3)nn2)nc1 | . | - | . | 106 | . | .
O=C1CCc2cc(NC(=O)Nc3ccc(Cl)c(Cl)c3)ccc2N1 | . | . | . | - | . | .
Cc1c(OC(=O)N2CCOCC2)ccc2c1O/C(=C\c1ccc3c(c1)OCO3)C2=O | . | . | . | - | . | .
Cc1nnc(SCC(=O)NNC(=O)COc2ccc(Cl)cc2)s1 | - | - | - | - | - | -
Nc1nc(CSCc2ccccc2)nc(N2CCOCC2)n1 | - | - | - | - | - | -
Cc1ccc(NC(=O)c2cc(=O)c3ccccc3o2)c(C)c1 | - | 57.9 | - | - | - | -
COc1ccc(OC)c(-c2cc(C(=O)NCc3cc(-c4ccco4)n(C)n3)n(C)n2)c1 | . | . | . | - | . | .
CC(C)N1CCc2c(sc(NC(=O)c3ccc(Cl)s3)c2-c2nc3ccccc3s2)C1 | . | . | . | - | . | .
SMILES | ugtP null kill | DUSP3 inh | PfHsp40 rescue | SSB-PriA inh | RN4220 kill | Mtb hypoxia inh
CCC(C)C(=O)Nc1nc(C)c(-c2csc(Nc3cc(OC)ccc3OC)n2)s1 (stereo unspecified) | - | 51 | - | - | - | -
COc1cccc(NC(=O)CSc2ccc(-c3ccccn3)nn2)c1 | . | . | . | 76 | . | .
CCc1cccc2c(C(=O)COC(=O)c3ccc([N+](=O)[O-])s3)c[nH]c12 | 101 | - | 37 | - | 100 | -
CC(=O)Nc1ccc(NS(=O)(=O)c2cccc3nonc23)cc1 | - | 57.5 | - | - | - | -
NS(=O)(=O)c1ccc2c(c1)C(=O)c1ccccc1C2=O | . | . | . | - | . | .
CCCc1ccc(C2C3=C(CC(C)(C)CC3=O)NC3=C2C(=O)c2ccccc23)cc1 (stereo unspecified) | - | - | - | 47 | - | -
CCN1CCCc2cc(CCNC(=O)Nc3ccc(OC)c(OC)c3)ccc21 | . | . | . | 70 | . | .
CN(C)c1ccc(C=c2c3cc([N+](=O)[O-])ccc3n3c2cc(-c2ccccc2)[n+]3C)cc1 | . | . | - | - | . | .
